Rows were chosen to be rich in hits. Some 10% of all compounds tested hit in one or more screens of this group.
GLS inhibitor – inhibitors of human glutaminase (GLS); O94925; Potency, µM (highest dose often 45.5 µM), usual class: inhibitors; GLS enzymatic activity, qHTS titration; hit rate 0.21% among 410,000
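Assay buffer: 45 mM KH2PO4 pH 8.2, 0.02% Tween-20. hKGA acts on L-glutamine (1 mM solution added); product glutamate is reported by an oxidase/peroxidase Amplex Red coupling, with fluorescence taken at baseline and 30 min.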
HP1b chromo inh – inhibitors of HP1-beta chromodomain binding to methylated histone tails. P83916. AlphaScreen HP1-beta / biotin-H3K9me3 peptide binding. Potency, µM (doses to about 114 µM), most hits filed as inhibitors. hit rate 0.56% among 390,000. AID 540317; also: nearly all actives have a fitted effect of over 70% in size
Target sequence (P83916 whole entry, looked up): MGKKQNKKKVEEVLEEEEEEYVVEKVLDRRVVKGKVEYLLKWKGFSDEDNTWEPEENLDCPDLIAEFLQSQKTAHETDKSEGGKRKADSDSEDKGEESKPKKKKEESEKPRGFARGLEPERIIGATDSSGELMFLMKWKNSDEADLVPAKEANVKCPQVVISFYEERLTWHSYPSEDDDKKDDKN
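AlphaScreen: HP1-beta (50 nM) preformed 30 min with biotin-H3(1-18)K9me3 peptide (50 nM) in PBS pH 7.4, 0.01% Tween-20. Compound added for 30 min at RT, then streptavidin donor/nickel chelate acceptor beads (10 ug/mL) for 30 min.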
JMJD2A Tudor – blocks the human JMJD2A Tudor domain. AlphaScreen JMJD2A-Tudor / H3K4me3 peptide binding. O75164. hit rate 4.4% among 390,000. Potency, µM (titrated, usually from 114 µM), usual class: inhibitors; also: nearly all actives have a fitted effect of over 50% in size
G9a inh – G9a (human) methyltransferase inhibition. G9a H3K9 monomethylation, AlphaScreen, 2 h. Potency, µM (series often up to 102 µM), usual class: inhibitors. hit rate 8.8% among 350,000. AID 504332; also: nearly all actives have a fitted effect of over 75% in size
Target sequence (Q96KQ7 913-1193 limits assumed): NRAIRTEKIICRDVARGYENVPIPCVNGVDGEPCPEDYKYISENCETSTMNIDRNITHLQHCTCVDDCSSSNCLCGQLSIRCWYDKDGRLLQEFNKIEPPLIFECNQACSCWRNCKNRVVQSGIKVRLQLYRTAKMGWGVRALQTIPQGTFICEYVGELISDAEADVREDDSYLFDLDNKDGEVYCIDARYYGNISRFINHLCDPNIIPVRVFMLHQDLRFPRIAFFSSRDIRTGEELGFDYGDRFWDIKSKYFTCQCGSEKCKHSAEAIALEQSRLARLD
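Step 1: enzyme (final 20 nM) with compound, 15 min RT. Step 2: substrate peptide 500 nM and SAM 20 uM, 2 h RT. Step 3: anti-H3K9me1 antibody and AlphaScreen beads, 10 min, then plate read.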
BAZ2B inh – blocks human BAZ2B; Q9UIF8; AlphaScreen BAZ2B-H3K14Ac peptide displacement; Potency, µM (doses to about 114 µM), hits mostly inhibitors; hit rate 4.4% among 360,000; also: nearly all actives have a fitted effect of over 60% in size
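Complex of BAZ2B and biotin-H3K14Ac (50 nM apiece) forms over 30 min at RT, then faces library compounds up to 110 uM for another 30 min; AlphaScreen beads added, 20 min dark incubation, luminescence read.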
Hits are given with their value; . = inactive; ? = inconclusive; / = no result shown; [ ] = another dose, or the depositor's remark. Calls follow the shape of the dose curve; as a rule, active = well fitted curve in the direction sought with a large enough effect; inconclusive = small, poorly fitted or top-dose-only effect, or another doubt; inactive = no such curve, though single readings can be large; an effect the other way counts as inactive or inconclusive.

SMILES	GLS inhibitor	HP1b chromo inh	JMJD2A Tudor	G9a inh	BAZ2B inh
CC(NS(=O)(=O)c1ccc2[nH]c(=O)c(=O)[nH]c2c1)C(=O)O (stereo not given)	.	.	.	.	.
CC(=O)N/C(=C\c1ccc(F)cc1)C(=O)OC(C)C	.	.	.	.	.
O=c1[nH]cnc2c1sc1nc(-c3ccccc3)c3c(c12)CCCC3	.	.	.	.	.
CCC1CN(C(=O)N2CCC(C(=O)NCc3ccccc3C)CC2)c2ccccc2O1 (stereo not given)	.	.	?	.	.
O=C(N/N=C/C1C(c2ccccc2)C1(Cl)Cl)c1cccc(Cl)c1 (stereo not given)	.	.	.	.	.
O=C(CCCCn1cnc2c(=S)nc[nH]c21)Nc1ccc(C(=O)O)c(O)c1	.	71µM	2.8µM	/	/
O=C(O)/C=C/c1cn(Cc2ccccc2)nc1-c1cccnc1	.	.	.	/	.
N#Cc1c(N)n(Cc2ccccc2)c(=O)c2cc([N+](=O)[O-])ccc12	.	.	.	.	.
O=C(/C=C(\O)c1ccc(Cl)cc1)C(=O)NNC(=O)C(O)(c1ccccc1)c1ccccc1	.	.	?	.	.
Cc1ccccc1C(=O)Nc1ccc(C(=O)N/N=C/c2ccccn2)cc1	.	.	.	.	.
Cc1oc(-c2ccc(Cl)cc2)cc1C(=O)O	.	.	.	/	.
C=CCOc1ccc(/C=C2/C(=O)ON=C2C)cc1OC	.	.	.	50.1µM	.
O=S(=O)(c1ccc(F)cc1)N1CC2CCCN2c2ccc(C(F)(F)F)cc21 (stereo not given)	.	.	.	.	.
CCCc1c(C)[nH]c2ccc(C(=O)O)cc2c1=S	7.1µM	?	.[11.4 µM]	/	?
NS(=O)(=O)c1ccc(CNC(=O)c2csc3c2CCCC3)cc1	.	.	.	20µM	.
O=C(NCc1ccccc1Cl)c1cc2c(s1)-c1ccc(Cl)cc1SC2	.	.	.	.	.
Cn1c(=O)[nH]c(=O)c2c1[nH]c(=S)n2CCCc1ccccc1	?	10µM	3.2µM	/	25µM
COc1ccc(-c2csc(N(CCCN3CCOCC3)C(=O)CCl)n2)cc1	.	.	?	35µM	?
CC1=NN(c2ccc(N)cc2)C(=O)C1	.	.	.[11.4 µM]	8.9µM	?
Cc1ccc(C(=O)N2CCN(Cc3ccccc3)CC2)o1	.	.	.	.	.
Clc1cccc(-n2ncc3c(NCCCn4ccnc4)ncnc32)c1	.	.	?	.	28µM
COc1cc(OC)c(CN2CCCN(C)CC2)cc1Br	.	?	1.4µM	/	79µM
N=c1oc2cc(O)ccc2cc1C(=O)Nc1ccc(Br)cc1	.	.	.	.	.
Cn1c(=O)n(Cc2ccccc2)c(=O)c2c1nc1n2CCS1	11µM	.	.	.	.
CN1CCN(CC(=O)Nc2nc3ccccc3s2)CC1	.	?	28.2µM	35.5µM	70.8µM
SMILES	GLS inhibitor	HP1b chromo inh	JMJD2A Tudor	G9a inh	BAZ2B inh
Cc1cccc(NC(=S)NNC(=S)NCc2ccccc2)c1	.	.	?	0.71µM	.
Cc1cc(C)cc(C(=O)NCC(=O)OCC(=O)c2c(N)n(C)c(=O)n(C)c2=O)c1	.	.	.	.	.
CCCC(C)NC1=NCCCCC1 (stereo not given)	.	.	.	.	.
Fc1ccc(-c2c[nH]c(=S)n2Cc2ccccc2)cc1	?	.	?	1.1µM	.
COc1cccc(C(=O)N2CCN(Cc3ccccc3C(F)(F)F)CC2)c1	.	?	.[11.4 µM]	3.55µM	28.2µM
C=CCn1c(C)cc(-c2csc(NC)n2)c1C	.	?	39.8µM	8.91µM	/
COc1ccc(CC2SC(=Nc3ccc(F)cc3)NC2=O)cc1 (stereo not given)	.	.	.	56µM	.
CC(C)c1ccc(NC2CCCN(C(=O)c3n[nH]c4c3CCC4)C2)cc1 (stereo not given)	.	.	.	71µM	.
CC(=O)NC(c1ccc2ccccc2c1)c1ccc2cccnc2c1O (stereo not given)	.	.	25µM	.	28µM
NS(=O)(=O)c1ccc(NC(=O)CSc2nnc3n2CCCCC3)cc1	.	.	.	/	/
O=C(COC(=O)c1ccc2ccccc2n1)Nc1ncc(C(F)(F)F)cc1Cl	.	.	.	44.7µM	.
CCn1c(Sc2ccc([N+](=O)[O-])cn2)nnc1-c1ccco1	.	.	25.1µM	.[0.501 µM]	.
Cc1cccc(-n2ccnc2CN2CCC(CO)(Cc3ccccc3)CC2)c1	.	.	.	.	.
C=CCNCCCCOc1ccccc1-c1ccccc1	.	.	.	.	.
Cc1nc(C(C)NC(=O)c2ccc(OC3CCN(Cc4ccccn4)CC3)cc2)c(C)s1 (stereo not given)	.	.	.	.	79µM
COc1cc(OC)cc(C(=O)N2CCN(Cc3ccccc3[N+](=O)[O-])CC2)c1	.	?	.[11.4 µM]	7.94µM	20µM
O=S(=O)(c1cccs1)N1CCN(CC(O)COc2cccc(Br)c2)CC1 (stereo not given)	.	?	3.2µM	?	79µM
O=[N+]([O-])c1cccc(/C=N/NC2=NCCCCC2)c1	.	.	.	.	.
Cc1ccccc1Nc1nc(Cl)c(C=O)s1	.	.	.	.	.
Cc1cc(N2CCN(C)CC2)nc2ccc(NC(=S)N3CCC4(CC3)OCCO4)cc12	.	.	.	45µM	.
C/C(=N\NC(=O)c1c(C)nc2ccccn12)c1ccccc1F	.	.	.	.	?
COc1ccccc1/C=N/NC(=Nc1ccc(C)cc1)c1nc2ccccc2s1	/	/	/	.[0.0925 µM]	.
COc1ccc(-n2ncc3c2CC(C)(C)CC3NC(=O)CCn2nc(C)cc2C)cc1 (stereo not given)	.	.	.	.	.
CCCN1Cc2cccc(C(=O)Nc3ccccc3C(=O)OC)c2C1=O	.	.	.	.	/
COC(=O)c1sccc1N/C=C(\C#N)S(=O)(=O)C(C)(C)C	.	.	79µM	.	.
SMILES	GLS inhibitor	HP1b chromo inh	JMJD2A Tudor	G9a inh	BAZ2B inh
C=CCNc1sc(C(=O)c2cccs2)c(N)c1C#N	.	.	.	12.6µM	.
CCN1C(=O)N(CC)c2cccc3cccc1c23	.	.	.	.	.
CN(C)S(=O)(=O)c1ccc(Cl)c(NC(=O)COC(=O)/C=C/c2ccco2)c1	.	.	.	?	56µM
O=[N+]([O-])c1cc(-c2ccc(/C=N/n3cnnc3)o2)ccc1Cl	.	.	.	/	.
CCO/C=C1/C(=O)N(C)C(=O)c2cc(OC)ccc21	.	.	.	3.5µM	.
Cc1ccc(S(=O)c2ccc(NC(=O)C3CC3)cc2C#N)cc1 (stereo not given)	?	.	14µM	.	.
S=c1[nH]nc(-c2ccco2)n1-c1ccccc1Cl	.	.	5µM	?	.
CCC(c1nnnn1Cc1ccccc1)N1CCN(C(=O)c2ccco2)CC1 (stereo not given)	.	.	.	79.4µM	.
O=C(Nc1nnc(-c2ccc(Cl)cc2)o1)c1cccc(N2C(=O)CCC2=O)c1	.	.	?	.	79µM
COc1ccc(C2=CSC3=C(C(=O)c4cccc(S(=O)(=O)N(C)C)c4)CCN23)cc1	.	.	?	8.9µM	.

Source: PubChem BioAssay (National Center for Advancing Translational Sciences (NCATS))
